This is a sample that favours compounds with a hit; in the whole collection about 10% have one here.
MCF10A rereplic: DNA re-replication induction in MCF 10a cells. 350,000 tested, 2.9% active. Potency, µM (doses to about 46.1 µM), without a hit: top-dose activity, positive = re-replication, usual class: activators. MCF 10A DNA re-replication, Hoechst nuclear intensity, 48 h; further: % of control where 0% means no effect; nearly all actives have a fitted effect of over 50% in size
Gal4-VP16 FLuc: inhibits Gal4-VP16 luciferase reporter, ROR gamma counter-screen; Drosophila S2 Gal4-VP16 UAS-luciferase, luminescence, 20 h; 310,000 tested, 3.5% active; Potency, µM (doses to about 53.6 µM), for inactives: at the top dose activity, negative = inhibition, most hits filed as inhibitors;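 further: Gal4-VP16 expression switched on by copper sulfate through the metallothionein promoter; on the % scale 0 is the no-effect control and ±100 the full control effect; nearly all actives have a fitted effect of over 50% in size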
SW480 rerep: inducers of DNA re-replication in SW480 colon cancer cells | SW480 DNA re-replication, Hoechst DNA content imaging, 48 h | Potency, µM (series often up to 46.1 µM), without a hit: top-dose re-replication activation, actives largely listed as activators | 340,000 tested, 1.8% active | AID 624297; further: % of control where 0% means no effect; nearly all actives have a fitted effect of over 55% in size
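Image-based read-out: total Hoechst fluorescence of nuclei (405 nm excitation, 500-530 nm emission), with hits raising the fraction of high-intensity nuclei. SW480 colon cells incubated 48 hr with compounds at 37 C.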
KB-3-1 tox: KB-3-1 parental cell cytotoxicity | Potency, µM (series often up to 46.1 µM), most hits filed as cytotoxic | 400,000 tested, 1.4% active | AID 1347075 | KB-3-1 viability, CellTiter-Glo ATP luminescence, 72 h; further: on the % scale 0 is the no-effect control and ±100 the full control effect; nearly all actives have a fitted effect of over 60% in size
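Screening of KB-3-1 cells (DMEM, 10% FBS, phenol-red free) ran from lowest to highest compound concentration; after 72 h at 37 °C viability was read luminescently and curves fitted.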
KB-V1 MDR tox: KB-V1 MDR subline cytotoxicity. AID 1347076. Potency, µM (series often up to 46.1 µM), actives largely listed as cytotoxic. 400,000 tested, 3.4% active. KB-V1 MDR cells viability, CellTiter-Glo, 72 h; further: on the % scale 0 is the no-effect control and ±100 the full control effect; nearly all actives have a fitted effect of over 60% in size
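KB-V1 cells (P-gp-expressing MDR subline of KB-3-1) in phenol-red-free DMEM with 10% FBS were exposed to library compounds over a concentration series for 72 h at 37 degrees C. Viability read by CellTiter-Glo luminescence; concentration-effect curves fitted after normalization.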
RORgamma inh: inhibitors of mouse ROR gamma transcriptional activity; P51450; Drosophila S2 Gal4-RORgamma UAS-luciferase reporter, 20 h; AID 2551; 310,000 tested, 5.4% active; Potency, µM (doses to about 53.6 µM), without a hit: at the highest dose activity change, negative = inhibition, most hits filed as inhibitors; further: on the % scale 0 is the no-effect control and ±100 the full control effect; nearly all actives have a fitted effect of over 60% in size
Target sequence (P51450 whole entry, looked up, the tested form may be a part): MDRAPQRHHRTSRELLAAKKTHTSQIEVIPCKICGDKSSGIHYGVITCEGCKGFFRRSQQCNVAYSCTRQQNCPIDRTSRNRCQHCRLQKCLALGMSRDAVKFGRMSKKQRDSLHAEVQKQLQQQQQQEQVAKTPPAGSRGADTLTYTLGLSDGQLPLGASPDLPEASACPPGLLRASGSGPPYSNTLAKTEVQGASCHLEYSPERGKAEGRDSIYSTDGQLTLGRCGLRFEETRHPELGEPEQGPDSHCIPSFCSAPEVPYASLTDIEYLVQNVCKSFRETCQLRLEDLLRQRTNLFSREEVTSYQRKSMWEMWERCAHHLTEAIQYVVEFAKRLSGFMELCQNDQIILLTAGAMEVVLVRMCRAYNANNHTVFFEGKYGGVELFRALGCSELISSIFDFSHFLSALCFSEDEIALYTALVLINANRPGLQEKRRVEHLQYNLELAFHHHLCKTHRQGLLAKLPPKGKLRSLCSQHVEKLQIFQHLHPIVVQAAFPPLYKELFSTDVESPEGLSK
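ROR gamma transcriptional activity was tracked as Gal4-UAS luciferase output in stably transfected Drosophila Schneider cells, with compound added 1 hr before 700 uM copper sulfate induction and a 20 hr ambient-temperature incubation.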
The depositor's hits bear a star; i = inactive; u = inconclusive; x = no result shown; [ ] = remark or other dose. The call rests on the fitted dose curve; in most records, active means well fitted curve in the direction sought with a large enough effect; inconclusive means small, poorly fitted or top-dose-only effect, or another doubt; inactive means no such curve, though single readings can be large; an effect the other way counts as inactive or inconclusive. Potency means the concentration at half of the fitted maximal effect.

SMILES | MCF10A rereplic | Gal4-VP16 FLuc | SW480 rerep | KB-3-1 tox | KB-V1 MDR tox | RORgamma inh
Cc1cc(Sc2nnc(/N=C/N(C)C)s2)c2ccccc2n1 | 9.2µM* | u | u | u | i | 8.91µM*
COc1ccc(-c2c(-c3ccccc3OC)oc3ccccc23)cn1 | 16.4µM* | x | -4.0% | i | i | x
CCOc1ccc(NC(=S)Nc2ccc(Br)cc2Cl)cc1 | -43.7% | u | u | i | i | 14.1µM*
FC(F)Oc1ccc(-n2cc(-c3ccccc3)[n+]3c2CCCCC3)cc1 | -2.2% | -14.5% | -10.8% | 23.1µM* | i | 34.7%
CCOc1ccc(NC(=S)NCCCc2ccccc2)cc1 | u | u | -4.9% | i | i | 5.01µM*
CN(c1ccccc1)S(=O)(=O)c1cccc(C(=O)NNC(=O)c2ccccc2)c1 | 9.9% | -22.8% | -2.8% | 20.6µM* | 14.6µM* | 27.2%
Cc1cc(C)n(-c2nc(N(c3ccccc3)c3ccccc3)nc(-n3nc(C)cc3C)n2)n1 | u | 5.62µM* | 17.3% | 18.4µM* | 2.59µM* | 5.62µM*
Cc1cc(C)c(C(=O)/C=C/c2cccc3ccccc23)c(=O)[nH]1 | 16.4µM* | 12.6µM* | 23.1µM* | 6.51µM* | 8.2µM* | u
CCc1ccccc1NC(=O)c1cn(C)c(=O)c2ccccc12 | x | x | x | i | u | x
CC(C)=CCC[C@H](C)C[C@@H]1Cc2[nH][nH]c(=O)c2[C@@H](c2ccc(F)cc2)O1 | x | x | x | i | i | x
CCCCCCSc1ccc(-c2nc3ccc(C)cn3c2NCc2ccccc2)cc1 | u | x | -2.1%[9.22 µM] | u | u | x
O=C(NCCc1csc(-c2ccc(F)cc2)n1)c1cccc(F)c1 | x | x | x | u | i | x
Cn1cccc1/C=N/NC(=O)Cn1cnc2ccccc21 | -4.3% | u | -0.2% | i | i | 8.91µM*
CCCCCCCCn1c(=O)c(C(=O)OCC)c(O)c2ccccc21 | u | 6.8% | -0.7% | i | i | 10.7%
CCN=C1S/C(=C/c2ccc(-c3ccc(F)cc3)o2)C(=O)N1CC | 8.2µM* | -9.1% | u | i | i | -22.7%
CC(=O)C1=C(C)NC(SCC(=O)Nc2nccs2)=C(C#N)C1c1ccccc1Cl (centres undefined) | 1.84µM* | u | 6.51µM* | i | i | u
COC(=O)c1cc(S(=O)(=O)N2CCN(c3ccc(C)cc3C)CC2)cn1C | x | x | x | i | u | x
C(=Nc1ccc2ccccc2n1)c1cccnc1 | x | x | x | i | i | x
COC(=O)c1ccsc1NC(=O)CN1CCN(Cc2ccc3c(c2)OCO3)CC1 | 24.1% | -4.6% | 0.1% | i | 16.4µM* | -12.4%
CN(C)c1nc2c(N)ncnc2n1C1OC(CO)C(O)C1O (centres undefined) | -0.1% | x | -0.2% | i | i | x
COc1ccccc1NC(=O)Nc1ccc(Cl)c(S(=O)(=O)Nc2ccccc2OC)c1 | -2.1% | -7.0% | -3.2% | i | i | u
COC(=O)Cc1c(C)c2ccc3c(c2oc1=O)CN(Cc1ccc(Cl)cc1)CO3 | x | x | x | i | i | x
Cc1ccc(NC(=O)CSC2=C(C#N)C(c3ccco3)C3=C(CC(C)(C)CC3=O)N2)cc1 (centres undefined) | 9.5% | -28.3% | u | i | i | -8.3%
NCCCCCCCCCCNS(=O)(=O)c1cccc2c(Cl)cccc12 | x | 31.6µM* | x | i | i | u
CCOc1ccc(-c2cc(CCCC(=O)Nc3cccc(OC)c3)no2)cc1 | u | u | u | u | u | 0.126µM*
SMILES | MCF10A rereplic | Gal4-VP16 FLuc | SW480 rerep | KB-3-1 tox | KB-V1 MDR tox | RORgamma inh
FC(F)(F)c1cnc(C(c2ccccn2)c2ncn[nH]2)c(Cl)c1 (centres undefined) | u | -23.9% | u | i | u | 11.2µM*
CCN(CC)C(=O)c1csc(Nc2ccc(C)cc2)n1 | -0.1% | -7.4% | -8.3% | i | 14.6µM* | u
O=C(Cn1cnc2c(nnn2Cc2ccc(F)cc2)c1=O)Nc1cccc(F)c1 | -11.4% | 2.7% | -2.6% | i | i | -4.0%
COCCCNC(=O)CSC1=Nc2ccccc2C2=NC(CCC(=O)NCc3ccccc3OC)C(=O)N12 (centres undefined) | x | x | x | i | i | x
CCn1c(CSCc2ccc(C)cc2)n[nH]c1=S | 3.4% | 3.55µM* | -2.0% | i | i | 5.62µM*
CCOC(=O)c1ccc(NC(=O)c2nc[nH]c2C(=O)NCC(=O)OC(C)(C)C)cc1 | 13.5% | 15.8µM* | -1.0% | u | u | 7.08µM*
Cc1cnc(SCCc2ccncc2)nc1C | x | u | x | x | x | 12.6µM*
Cc1c(C(=O)Nc2ccc(Cl)cc2)c2ccccn2c1C(=O)c1ccc([N+](=O)[O-])cc1 | 5.6% | 1.1% | 18.7% | i | i | -0.4%
CCN(CC)c1ccc(-c2nc(-c3ccco3)no2)cc1[N+](=O)[O-] | x | x | x | i | i | x
CCc1cccc(NC(=O)CN(C)S(=O)(=O)c2ccc3c(c2)CCCN3C(C)=O)c1 | x | x | x | i | i | x
Cc1cccc(CCNC(=O)c2ccc(CSCc3cccc(Cl)c3)o2)c1 | x | x | x | i | i | x
CCNC(=S)NNC(=O)c1cc(-c2cccc(OC)c2)nc2ccccc12 | -4.4% | 12.6µM* | -389.9% | i | i | 2.24µM*
CCOc1ccccc1CNC(=O)c1ccc2nc(N3CCC(C)CC3)sc2c1 | x | x | x | i | i | x
Cc1cccc(-n2c(-c3ccccc3)c[nH]c2=S)c1C | -23.2% | 7.08µM* | -8.6% | i | i | 2.24µM*
COc1ccc(S(=O)(=O)N2CCc3ccccc32)cc1OC | 9.1% | -4.3% | 10.6% | u | i | 21.5%
Cn1c(=O)[nH]c(=O)c2c1nc(N1CCCCC1)n2C/C=N/NC(=O)c1cc(Br)ccc1O | -32.8% | u | 4.6% | i | i | 12.6µM*
C=CCOC(=O)C1=C(C)NC(SCC(=O)Nc2nccs2)=C(C#N)C1c1cccs1 (centres undefined) | u | u | u | i | i | u
CCOc1ccc(-c2cn(-c3cccc(SC)c3)c(=O)[nH]2)cc1 | u | -6.6% | u | i | i | 7.0%
Cc1cc(-n2c(C)nc3ccccc3c2=O)ccc1NC(=O)c1ccc(C)c([N+](=O)[O-])c1 | x | x | x | i | i | x
Cc1cc(C)nc(-n2nc(C)cc2NC(=O)c2cccc(S(=O)(=O)N(C)C)c2)n1 | -6.6% | -3.4% | -0.3% | i | i | u
O=C1CC(c2nnc(Cc3cccc(Cl)c3)o2)CN1c1ccccc1 (centres undefined) | x | x | x | i | i | x
CCC(C)Sc1ccc(-c2nc3ccc(Cl)cn3c2NCc2ccccc2)cc1 (centres undefined) | 11.6µM* | x | 15.3% | i | i | x

Compound activity from PubChem BioAssay.
